Source: PubChem (National Center for Advancing Translational Sciences (NCATS))
Tb PGK inh: blocks T. brucei phosphoglycerate kinase; P07378; PGK/GAPDH coupled, Kinase-Glo luminescence, 60 min; Potency, µM (doses to about 57.5 µM), actives largely listed as inhibitors; 0.043% of 380,000 active; AID 602233; further: nearly all actives have a fitted effect of over 60% in size
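Recombinant glycosomal PGK reaction used 1,3-bisphosphoglycerate generated in-well by GAPDH (100nM final) in 100mM TEA pH 7.6, 5mM MgCl2, 0.01% Tween-20. After 60 minutes at room temperature, ATP was read by Kinase-Glo Plus luminescence end-point.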
PI5P4K alpha inh: inhibitors of human PI5P4K alpha; PI5P4Kalpha enzyme, ADP-Glo luminescence, 60 min; active compounds read low; 1.2% of 330,000 active; AID 652105; P48426; max response, %; active means max response of -50% or lower; inconclusive means between -30% and -50%; inactive means -30% or higher; further: value at the top dose of about 77 µM
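PI5P4Kalpha ADP-Glo assay; 5 microM ATP final; 60 min RT reaction; HEPES pH 7.4/EGTA/CHAPS, 5% DMSO; controls lacking substrate or enzyme; luminescent end-point.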
WRN helicase inh: blocks human WRN helicase; Potency, µM (top dose mostly 114 µM), most hits filed as inhibitors; 0.46% of 360,000 active; Q14191; WRN helicase unwinding, fluorescent forked duplex, kinetic; further: nearly all actives have a fitted effect of over 55% in size
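Enzyme (20 nM final) and test compound sit together 15 min at room temperature before substrate addition. Substrate is a single-forked duplex oligonucleotide (100 nM) labelled with fluorophore and quencher, with 2 mM ATP; helicase unwinding raises red fluorescence, read kinetically.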
FEN1 inhibitor: blocks human flap endonuclease 1. P39748. Recombinant FEN1 flap cleavage, fluorescence, 15 min. Potency, µM (titrated, usually from 114 µM), usual class: inhibitors. 0.35% of 390,000 active; further: nearly all actives have a fitted effect of over 65% in size
Target sequence (P39748 whole entry, looked up): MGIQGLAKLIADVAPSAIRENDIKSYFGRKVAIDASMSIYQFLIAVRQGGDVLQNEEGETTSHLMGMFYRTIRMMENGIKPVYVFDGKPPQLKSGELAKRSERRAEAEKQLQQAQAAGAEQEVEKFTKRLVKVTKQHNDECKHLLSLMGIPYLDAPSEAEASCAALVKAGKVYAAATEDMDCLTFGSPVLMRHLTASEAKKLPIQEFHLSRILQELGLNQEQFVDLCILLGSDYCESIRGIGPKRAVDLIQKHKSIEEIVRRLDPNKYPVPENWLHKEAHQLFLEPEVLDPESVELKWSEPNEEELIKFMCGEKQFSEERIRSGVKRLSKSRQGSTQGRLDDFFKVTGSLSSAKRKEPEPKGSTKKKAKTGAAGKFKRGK
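With each library titrated from low to high concentration, compounds met 10 nM FEN1 for 15 min at room temperature before 50 nM substrate was added; readings at 0 and 15 min fed four-parameter Hill curve fits.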
Glioma ERSR ind: induces the endoplasmic reticulum stress response in human glioma cells | U87-MG GRP78 promoter luciferase reporter, 16 h | Potency, µM, usual class: activators | 0.02% of 420,000 active; further: series mostly up to about 76 µM; nearly all actives have a fitted effect of over 35% in size
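Stably transfected U87-MG glioma cells carrying a GRP78-based luciferase sensor; 16 h compound incubation. Luminescence end-point read 10 min after Bright-Glo addition at room temperature.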
Pin1 inh: blocks the human prolyl isomerase Pin1. Pin1 FP peptide displacement, HiFluor488, 10 min. Potency, µM (titrated, usually from 115 µM), usual class: inhibitors. 0.009% of 390,000 active. AID 504891; active means well fitted inhibition curve with a large enough effect in the polarisation, with a control signal flat, not every such curve was filed as active; inconclusive means small, poorly fitted or top-dose-only effect, or effect the other way, or a change in a side signal; inactive means no such curve, though single readings can be large or run the other way; the % refers to the polarisation
Target sequence (Q13526 whole entry, looked up): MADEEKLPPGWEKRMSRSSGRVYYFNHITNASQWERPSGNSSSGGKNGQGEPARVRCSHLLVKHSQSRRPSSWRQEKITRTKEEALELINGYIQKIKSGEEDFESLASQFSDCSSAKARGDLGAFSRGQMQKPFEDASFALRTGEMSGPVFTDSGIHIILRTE
Hits are given with their value; . = inactive; ? = inconclusive; / = not tested or not shown; [ ] = dose if it differs, or a comment. Shown are actives, neighbours in structure and some others; about 1.3% of the full set was active somewhere. Unless noted, the call rests on the fitted dose curve; in most records, active means well fitted curve in the direction sought with a large enough effect; inconclusive means small, poorly fitted or top-dose-only effect, or another doubt; inactive means no such curve, though single readings can be large; an effect the other way counts as inactive or inconclusive.

SMILES	Tb PGK inh	PI5P4K alpha inh	WRN helicase inh	FEN1 inhibitor	Glioma ERSR ind	Pin1 inh
COc1cc(/C=N/N2C(=O)CSC2=S)ccc1O	.	-50.6	?	?	.	?
COc1cc2nc(N3CCCC(O)C3)c(CNCc3ccccc3F)cc2c(OC)c1OC (stereo not given)	/	/	/	/	.	/
CCOc1ccc(-c2csc(/C(C#N)=C\c3ccc(O)c([N+](=O)[O-])c3)n2)cc1	?	?	?	79µM	.	?
CS(=O)(=O)Nc1cccc(-c2cc(F)c(S(=O)(=O)N3CCN(S(=O)(=O)c4ccc5c(c4)OCCO5)CC3)cc2F)c1	/	/	/	/	/	.
O=C(NC1CCCCC1)C(c1ccc(-c2ccccc2)cc1)n1c(=O)c(-c2ccco2)nc2ccccc21 (stereo not given)	/	-92	.	/	/	/
O=c1c2ccccc2nc2sc(NCc3ccc(Cc4ccccc4)cc3)nn12	/	/	/	/	/	.
Cc1cccc(C(=O)Nc2ccc(C(=O)N/N=C/c3ccco3)cc2)c1	?	-51	.[11.6 µM]	.	.	.
COc1cc(/C=C/c2ccc3c(Br)cc(Br)c(O)c3n2)ccc1O	/	.	.	.	28µM	.
O=C1CC(C(=O)N2CCOc3ccc(CN4CCC(Oc5cccnc5)CC4)cc3C2)c2ccccc21 (stereo not given)	/	/	/	/	.	/
CCCNc1ccc(S(=O)(=O)N(CC)CC)cn1	.	.	.	.	.	.
O=C(O)Cc1ccc(-n2cccc2)cc1	?	.	40µM	?	.	.
CC(C)Cc1nn2c(N)c(/C=C3\C=Nc4ccccc43)c(=O)nc2s1	.	.	.	.	.	?
Cc1cc(N2C(=O)C(O)=C(C(=O)c3ccco3)C2c2cccc(O)c2)no1 (stereo not given)	.	.	.	.	.	.
Cc1cc2c(s1)c1cnn(Cc3ccc(C#N)cc3)c(=O)c1n2C	/	/	/	/	/	.
Clc1cccc(Cc2c(-c3ccco3)nc3ccc(Cl)cn23)c1	/	-65	.	/	.	/
Cc1nc(S/C(=C/c2ccc(-c3cc(Cl)ccc3C)o2)C(=O)O)n[nH]1	.	.	.[11.6 µM]	?	.	?
Cc1c([N+](=O)[O-])cc(N2C(=O)C=CC2=O)cc1[N+](=O)[O-]	.	-66	.	.	.	/
CC(NC(=O)OCc1ccccc1)C(=O)Oc1cc2oc(=O)cc(-c3ccccc3)c2cc1Cl (stereo not given)	.	-62	.	.	.	.
O=C(c1cccc(Cn2cccn2)c1)N1CCC(n2c(C3CCCO3)nc3cc(C(F)(F)F)ccc32)CC1 (stereo not given)	/	/	/	/	.	/
COc1ccc(CCN2C(=O)CC(Cc3ccc(C)cc3)C2=O)cc1OC (stereo not given)	.	-69	?	.	.	.
O=C(CSc1nc(-c2ccccc2)nc2c1Cc1ccccc1O2)Nc1ccc(C(=O)O)cc1	?	-63	?	?	.	?
O=C(N/N=C/c1c(O)n(Cc2ccco2)c(=O)[nH]c1=O)c1ccccc1	.	-67	.	.	.	.
NC(=O)c1ncn([C@@H]2O[C@H](CNCc3ccc(OCC(=O)Nc4nccs4)cc3)[C@@H](O)[C@H]2O)n1	.	-64	.	.	.	.
Nc1nc(Nc2cc(F)cc(F)c2)nc(NC2CCCC2)n1	/	/	/	/	/	.
CCCCN1C(=O)C(NC(C)=O)c2cc(Br)ccc21 (stereo not given)	.	.	.	.	.	.
SMILES	Tb PGK inh	PI5P4K alpha inh	WRN helicase inh	FEN1 inhibitor	Glioma ERSR ind	Pin1 inh
COc1ccc(C2(C(=O)NCC3Cc4cccc(-c5nc(C)cnc5C)c4O3)CCCC2)cc1 (stereo not given)	/	/	/	/	.	/
Cc1ccc(C(=O)O/N=C(\N)c2ccccn2)c(C)c1	16µM	-57	.	.	.	.
O=C(O)c1ccc(Nc2ncnc3scc(-c4ccccc4)c23)cc1	.	.	.	.	.	.
CN1C(=O)S/C(=C\c2ccccc2OCc2ccc(C(=O)O)cc2)C1=O	.	.	.	.	.	.
O=C(/C=C/c1ccco1)NCC1OCCc2ccccc21 (stereo not given)	?	-70	56µM	?	.	?
N=C(N)SCc1cccc2c(=O)cc(-c3ccccc3)oc12	/	/	/	50µM	.	/
Cn1cnnc1Sc1ccc(CN2CCOc3ccc(C4=Cc5ccccc5CC4)cc3C2)o1	/	/	/	/	.	/
OC(c1cccnc1)c1ccc2c(c1)CN(Cc1ccc(-c3ccccc3Cl)o1)CCO2 (stereo not given)	/	/	/	/	.	/
COc1ccccc1C(=O)O/N=C(\N)c1ccccn1	.	.	.	.	.	.
Cc1c(C(=O)N2CCCC2)sc2ncnc(NCCCN3CCOCC3)c12	/	/	/	/	.	/
O=C(CN1C(=O)/C(=C2\SC(=S)N(CCS(=O)(=O)O)C2=O)c2ccccc21)Nc1cccc(Br)c1	?	-97	89µM	?	.	/
Cc1oc(-c2ccccc2NC(=O)c2ccccn2)nc1CNC(=O)c1cccc(C#CC(C)(C)O)c1	/	/	/	/	.	/
Cc1csc(SCC(=O)N2CCOc3ccc(C(O)C4CCCCC4)cc3C2)n1 (stereo not given)	/	/	/	/	.	/
COc1ccc(CN2CCOc3ccc(CN4CCC(Oc5cccnc5)CC4)cc3C2)cc1	/	/	/	/	.	/
CC1(C)Cc2c(sc3ncn4c(=S)[nH]nc4c23)CO1	.	-53	.	.	.	.
CCc1ccc(/C=C(/C#N)c2nc(-c3ccc(C)cc3)cs2)cc1	.	/	/	.	.	.
O=C(CNC(=O)c1ccc(F)cc1)N/N=C/c1ccc(O)c([N+](=O)[O-])c1	.	-65	.	.	.	.
Cn1nccc1C(=O)NCC1CCC2(CCN(Cc3ccc(-c4ccc(Cl)cc4)o3)CC2)O1 (stereo not given)	/	/	/	/	.	/
Cc1ccc(-c2nn(-c3ccccc3)cc2C=C2SC(=S)N(CCS(=O)(=O)O)C2=O)cc1	/	-89	20µM	/	.	/
COc1cc(-c2cc(NC=O)c3ncc(-c4ccc(F)cc4)n3c2)cc(OC)c1OC	/	.	56µM	/	.	/
S=c1[nH]c(-c2ccccc2)cs1	.	-70	?	.	.	.
O=C(CNC(=O)c1ccccc1)OC(CCc1ccccc1)C(=O)Nc1cc(C(F)(F)F)ccc1Cl (stereo not given)	/	/	/	/	/	.
Cc1ccc(-c2cc(C(=O)N3CCN(c4ncccn4)CC3)c3cc(Br)ccc3n2)o1	.	-73	?	.	.	.
CN1CCN(c2nn3c(=O)c4ccccc4nc3s2)CC1	/	/	/	/	/	.
